Shown are actives, neighbours in structure and some others; about 20% of the full set was active somewhere.
CHX counter: counter-screen for Shiga toxin inhibitors: cycloheximide protein synthesis inhibition | cell reporter, cycloheximide protein synthesis inhibition counterscreen | max response, % | 300,000 tested, 12% active; in the data active = max response mostly above about 13%, no sharp cut-off; inactive = mostly below about 14%; also: read at 38.3 µM for the half of the compounds with a filed dose; 0% is about no effect
Pf growth 96h: P. falciparum growth inhibition at 96 hours. 320,000 tested, 6.9% active. P. falciparum luciferase reporter growth, 96 h. Potency, µM (titrated, usually from 28.7 µM), inactives show at the top dose activity change, negative = inhibition, hits mostly inhibitors; also: potency is read from the fitted curve at half-maximal effect; % is scaled to controls: 0 for no effect and ±100 for the full control effect
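P. falciparum expressing integrated firefly luciferase, in erythrocytes at 2% hematocrit, 0.05% parasitemia, incubated with compounds 96 h at 37 C, 5% CO2. Growth inhibition read as loss of luminescence; two-generation exposure targets delayed-death apicoplast inhibitors.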
HCMV antiviral: blocks human cytomegalovirus replication; HFF cells, HCMV-luciferase reporter, 72 h; active compounds read low; activity change, negative = inhibition, % at 57.5 µM; 410,000 tested, 4.5% active; AID 1259415; in the data active = activity change below about -60%; inconclusive = no clear call, values can overlap the other calls; inactive = above about -39%; also: % is scaled to controls: 0 for no effect and ±100 for the full control effect
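Compounds were evaluated in HFFs infected with an HCMV luciferase reporter virus (MOI 1 PFU/cell). Luciferase in lysates collected 72 h post infection served as the replication measure.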
Shiga inhibitor: blocks Shiga toxin action in Vero cells. AID 2315. Vero cells, Shiga toxin protein synthesis inhibition reporter. 290,000 tested, 9.2% active. inhibition, % at 38.7 µM; in the data active = inhibition mostly above about 28%, no sharp cut-off; inactive = mostly below about 43%; also: 0% is about no effect
Pf growth 48h: P. falciparum growth inhibition at 48 hours (one generation); P. falciparum luciferase growth in erythrocytes, 48 h; Potency, µM (doses to about 28.7 µM), for inactives: at the top dose activity change, negative = inhibition, hits mostly inhibitors; 310,000 tested, 5.9% active; AID 504832; also: potency is read from the fitted curve at half-maximal effect; % is scaled to controls: 0 for no effect and ±100 for the full control effect
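Luminescence readout; reporter = integrated firefly luciferase in P. falciparum. RBC culture at 2% hematocrit, 0.1% parasitemia final, 37 C/5% CO2; decreased signal taken as growth inhibition.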
Starred values were filed as active, the others as inactive; [ ] = dose if it differs, or a comment. Unless noted, calls follow the shape of the dose curve; as a rule, active = well fitted inhibition curve with a large enough effect; inconclusive = small, poorly fitted or top-dose-only effect, or another doubt; inactive = no such curve, though single readings can be large or run the other way.

COc1ccc(-c2ccc(-c3noc(C)n3)c(OC)n2)cc1 was read as CHX counter 23*, Pf growth 96h inconclusive, HCMV antiviral 61, Shiga inhibitor 62 and Pf growth 48h 55%.
C/C(=N\OCC(=O)Nc1c(C)cc(C)cc1C)c1ccc2c(c1)OCCO2 was read as CHX counter -3, Pf growth 96h -11%, HCMV antiviral -3, Shiga inhibitor 3 and Pf growth 48h -6%.
`O=c1c2c3c(sc2nc2sc(CN4CCOCC4)cn12)CCCC3` gave CHX counter 18*, HCMV antiviral 18, Shiga inhibitor active and Pf growth 48h 42%.
`COc1cccc(/C=C2\N=C3CCCCCN3C2=O)c1` gave CHX counter 52*, Pf growth 96h -8%, HCMV antiviral -3 and Shiga inhibitor 106*.
CC(C)c1nnc(NC(=O)CSc2nnc(NC(=O)c3c(F)cccc3F)s2)s1 was read as CHX counter -6, Pf growth 96h 0%, HCMV antiviral 0, Shiga inhibitor -5 and Pf growth 48h 57%.
Screening O=C(NC1CCCC1)c1ccc([N+](=O)[O-])s1 returned CHX counter 10, Pf growth 96h 10µM*, HCMV antiviral -32, Shiga inhibitor 11 and Pf growth 48h 1%.
`O=C(COc1ccc(F)cc1)NCCc1nc2ccccc2[nH]1` gave CHX counter -2, HCMV antiviral -1 and Shiga inhibitor -7.
`Cc1ccc([N+](=O)[O-])c(OCCn2cnc3ccccc32)c1` gave CHX counter 2, Pf growth 96h inconclusive, HCMV antiviral -23, Shiga inhibitor -9 and Pf growth 48h -27%.
Screening C=CCn1c(=N)n(CC(O)COc2ccccc2OC)c2ccccc21 (stereo not drawn) returned CHX counter -4, Pf growth 96h inconclusive, HCMV antiviral -14 and Shiga inhibitor 3.
For Cc1ccc(NC(=O)C2C(=O)N(CCO)C3(C)CC2c2ccccc2O3)cc1 (stereo not drawn) the results were CHX counter 22*, Pf growth 96h 55%, HCMV antiviral 26, Shiga inhibitor 32 and Pf growth 48h 25%.
`CCOC(=O)c1c(NC(=O)C(Sc2ccccc2)c2ccccc2)sc(C(N)=O)c1C` (stereo not drawn) gave CHX counter -2, Pf growth 96h 9.3µM*, HCMV antiviral 17, Shiga inhibitor -8 and Pf growth 48h inconclusive.
OCCN1CCN(C(=S)c2ccc(Br)cc2)CC1 was read as CHX counter -2, Pf growth 96h 11%, HCMV antiviral -20, Shiga inhibitor -20 and Pf growth 48h 9%.
Screening Cc1cccnc1NC(N)=S returned CHX counter 4, Pf growth 96h -7%, HCMV antiviral -35, Shiga inhibitor 17 and Pf growth 48h 34%.
Screening Cc1ccc(-c2nc3ccccc3s2)cc1NC(=S)NC(=O)c1ccccc1 returned CHX counter 34*, Pf growth 96h 78%, HCMV antiviral 115, Shiga inhibitor 187* and Pf growth 48h 106%.
For CC(C)(C)NC(=S)N/N=C\c1ccc(-c2ccc([N+](=O)[O-])cc2)o1 the results were CHX counter 37*, Pf growth 96h 3.7µM*, HCMV antiviral 59, Shiga inhibitor 73* and Pf growth 48h inconclusive.
Screening COc1ccc2[nH]c3c(c2c1)CCN1C(=O)C(CC(=O)NCc2ccco2)C[C@H](C(=O)N(C(C)C)C(C)C)[C@@]31C (stereo partly drawn) returned HCMV antiviral -8.
CCOc1ccc(/C=C2\SC(=S)N(CCC(=O)N(CCO)c3ccccc3)C2=O)cc1 was read as CHX counter 2, Pf growth 96h inconclusive, HCMV antiviral -100*, Shiga inhibitor 24 and Pf growth 48h inconclusive.
Cn1cc(-c2nc3ccccc3[nH]2)c2ccccc21 was read as CHX counter 36*, Pf growth 96h 16%, HCMV antiviral 106, Shiga inhibitor 87* and Pf growth 48h inconclusive.
CCOc1ccccc1NC(=O)c1ccc([N+](=O)[O-])cc1 was read as CHX counter -8, Pf growth 96h 49%, Shiga inhibitor -12 and Pf growth 48h 0%.
Cc1ccccc1NC(=O)C1CCN(c2cc(-c3ccccc3)nc3ncnn23)CC1 was read as CHX counter -2, Pf growth 96h -19%, HCMV antiviral inconclusive, Shiga inhibitor 8 and Pf growth 48h 7.4µM*.
`CCc1cccc(C)c1NC(=S)NCCc1c(C)[nH]c2ccc(C)cc12` gave CHX counter -1, Pf growth 96h 15µM*, HCMV antiviral -72*, Shiga inhibitor 35 and Pf growth 48h inconclusive.
For Cc1nc2cc(Nc3nnc(-c4ccccc4)c4ccccc34)ccc2n1C the results were CHX counter 45*, Pf growth 96h 64%, HCMV antiviral 21, Shiga inhibitor 45 and Pf growth 48h 43%.
`FC(F)(F)c1cccc(Cc2noc(CN3CCCCC3c3ccccn3)n2)c1` (stereo not drawn) gave CHX counter -3, Pf growth 96h inconclusive, HCMV antiviral -35, Shiga inhibitor -21 and Pf growth 48h inconclusive.
For CC(C)(C)C(=O)NNC(=O)c1cc(C(C)(C)C)nn1Cc1ccccc1 the results were CHX counter -3, Pf growth 96h -14%, HCMV antiviral -31, Shiga inhibitor -5 and Pf growth 48h -11%.
C=CCn1c(CCC(O)COCCCCC)n[nH]c1=S (stereo not drawn) was read as CHX counter -1, Pf growth 96h 25%, HCMV antiviral -97*, Shiga inhibitor -10 and Pf growth 48h 1%.
CCc1ccc(-n2nc(CO)c(C(=O)NCc3ccccc3Cl)n2)cc1 was read as HCMV antiviral 22.
Screening O=C(NCc1nc(-c2ccc(C(F)(F)F)cc2)no1)Nc1ccc(OC(F)(F)F)cc1 returned CHX counter -3, Pf growth 96h -9%, HCMV antiviral -97*, Shiga inhibitor 3 and Pf growth 48h -23%.
Screening CC(=O)N1CCN(c2nc3ccc(Br)cc3s2)CC1 returned CHX counter 27*, Pf growth 96h 67%, HCMV antiviral 60, Shiga inhibitor 53* and Pf growth 48h 85%.
Cc1cccc(NC(=O)CSCC(=O)Nc2ccc(S(=O)(=O)N3CCCC3)cc2)c1 was read as Pf growth 96h -17%, HCMV antiviral -9 and Pf growth 48h -19%.
For Oc1ccccc1C1SC(c2ccccc2O)SC(c2ccccc2O)S1 (stereo not drawn) the results were HCMV antiviral -34.
COc1ccc(-c2cc(=O)c3cc(O)ccc3o2)cc1 was read as CHX counter 53*, Pf growth 96h 314%, HCMV antiviral 118, Shiga inhibitor 62* and Pf growth 48h 193%.
COc1cc(OC)c(NC2=C(c3ccc(C(F)(F)F)cc3)C(=O)c3ccccc32)cc1Cl was read as HCMV antiviral -36.
For Fc1ccc(N/N=C/c2ccncc2)c(F)c1 the results were CHX counter 40*, Pf growth 96h 6%, HCMV antiviral 113, Shiga inhibitor 50* and Pf growth 48h 86%.

Screens: PubChem, National Center for Advancing Translational Sciences (NCATS)
